For 68 compounds, Potency results are on record in PubChem BioAssay AID2289 (National Center for Advancing Translational Sciences (NCATS), 2010).

In all, about 340,000 compounds went through this assay and about 3,300 (0.97%) were called active. Another 9% or so got no clear call; they are omitted. The call rests on the fitted dose curve; in most records, active means well fitted inhibition curve with a large enough effect; inconclusive means small, poorly fitted or top-dose-only effect, or effect the other way; inactive means flat fitted curve, though single readings scatter. The list shows a part of the results.
Potency means the concentration at half of the fitted maximal effect.

A short description of this assay: qHTS Assay for Modulators of miRNAs and/or Inhibitors of miR-21. Further: nearly all actives have a fitted effect of over 55% in size. The conditions noted are these: HeLa miR-21-FLuc reporter, luciferase luminescence, 48 h; actives lower the signal. A digest of the protocol: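 Compounds were titrated across several concentrations (up to approximately 40 uM) and incubated 48 hours with HeLa miR-21-FLuc reporter cells (miR-21 target sequence downstream of FLuc, endogenous miR-21). Readout was firefly luciferase luminescence after lytic detection reagent.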
(In qHTS, concentration-response curves come from the screen itself.)
For `COc1ccc(-c2cnc3c(-c4ccc(F)cc4)cnn3c2N)cc1`, the Potency is 0.521 µM (active). In the case of `Nc1c(-c2cccs2)cnc2c(-c3ccc(F)cc3)cnn12` it was 0.329 µM (active). The value for `c1ccc(-c2cc3nccc(-c4ccccn4)n3n2)cc1` was 3.69 µM (active). The value for `Nc1c(-c2ccc(Cl)cc2)cnc2c(-c3ccccc3)cnn12` was 0.414 µM (active); that for `Nc1c(-c2ccccc2)cnc2cc(-c3ccccc3)nn12` was 0.414 µM (active).

On to `COc1cc2cc(C#N)c(SCC(=O)N3CCOCC3)nc2cc1OC`, for which the Potency was 11.7 µM (active). In the case of `Cc1ccccc1C(=O)Nc1nnc(S(=O)(=O)N2CCCCCC2)s1` it was 1.65 µM (active). The value for `Fc1cc(Br)ccc1COc1ccc(-c2nnco2)cc1` was 7.36 µM (active); that for `O=C(O)c1cc(N/N=C/c2ccc(-c3ccccc3)cc2)ccc1Cl` was 0.233 µM (active). In the case of `COc1ccc(NC(=O)c2ccc(C)cc2)c(OC)c1` it was 5.85 µM (active); in that of `CC(C)Nc1oc(-c2cccc3ccccc23)nc1C#N`, 13.1 µM (active); in that of `COc1ccccc1-c1cc(C(=O)N2CCOCC2)no1`, 2.93 µM (active). On to `COc1ccc(Nc2cc(Nc3cccc(OC)c3)ncn2)cc1`, for which the Potency was 14.7 µM (active). The value for `COc1cccc(Nc2ncnc3ccccc23)c1` was 2.33 µM (active). In the case of `COc1cccc(Nc2ncnc3sc(C)cc23)c1` it was 6.56 µM (active); in that of `COc1ccc(Nc2ncnc3sc(C)cc23)cc1`, 11.7 µM (active).

For `O=C(O)c1ccc(N=NNc2cccc([N+](=O)[O-])c2)cc1`, the Potency was 5.85 µM (active). The value for `CCOC(=O)/C(N=Nc1ccc2c(c1)OCO2)=C(\C)O` was 4.65 µM (active); that for `CC(=O)/C(N=Nc1ccc2c(c1)OCO2)=C(\C)O` was 6.56 µM (active). In the case of `C/C(=N\NC(=O)COc1ccccc1[N+](=O)[O-])c1cccs1` it was 5.21 µM (active); in that of `C/C(=N\NC(=O)COc1ccccc1)c1cccs1`, 14.7 µM (active).

Consider `COc1cccc(Nc2ncnc3sccc23)c1`, for which the Potency is 7.36 µM (active). In the case of `CSc1ccccc1-c1nc(-c2ccncc2)no1` it was 1.85 µM (active). The value for `Cc1ccc(-c2nc(-c3ccncc3)no2)cc1C` was 0.585 µM (active). The value for `COc1ccc(-c2nc(-c3ccncc3)no2)cc1` was 0.464 µM (active); that for `COc1ccc(-c2nc(-c3ccc(Br)cc3)no2)c(OC)c1` was 0.585 µM (active). On to `COC(=O)CSc1nc2cc(OC)ccc2cc1C#N`, for which the Potency is 0.233 µM (active). In the case of `CCOC(=O)/C(C#N)=C/Nc1ccccc1OC` it was 5.21 µM (active); in that of `COc1cc2c(cc1OC)CN(c1ccc(F)cc1[N+](=O)[O-])CC2`, 13.1 µM (active); in that of `c1ccc(SCc2nc3ccccc3s2)nc1`, 3.69 µM (active). In the case of `Cc1cccc(NC(=O)c2cc(-c3cc(C)ccc3O)n[nH]2)c1` it was 1.04 µM (active); in that of `O=C(Nc1nc2c(F)cc(F)cc2s1)c1ccc2c(c1)OCCO2`, 0.0826 µM (active). For the compound `O=C(Nc1ccccc1)c1cc2n(n1)C(C(F)(F)F)CC(C1CC1)N2` (stereo not drawn), the Potency was 6.56 µM (active).

Consider `O=C(Nc1ccccc1F)c1ccc(OCc2ccccc2)cc1`, for which the Potency is 5.21 µM (active).

Turning to `O=C(NCC1CCCO1)C(=O)c1c[nH]c2ccccc12` (stereo not drawn), the Potency is 18.5 µM (active). As to `O=c1c2ccccc2nnn1COc1cccc(Cl)c1`, the Potency was 13.1 µM (active). The value for `c1ccc(C2=NN(c3ccccc3)CC2)cc1` was 5.21 µM (active); that for `Fc1cccc(Cl)c1CNc1n[nH]c(-c2ccco2)n1` was 7.36 µM (active); that for `Cc1ccsc1C(=O)NNC(=O)C1CCCCC1C(=O)O` (stereo not drawn) was 1.85 µM (active). The value for `Oc1ccc(-c2csc(NCc3ccco3)n2)cc1` was 4.65 µM (active); that for `COCc1cc(C)nc2sc(C(=O)Nc3ccccc3F)c(N)c12` was 18.5 µM (active). In the case of `COc1ccccc1/C=C/C=N/Nc1cccc(C(=O)O)c1` it was 0.185 µM (active).

In the case of `Nc1c(-c2ccc(Cl)cc2)nnn1-c1ccccc1`, the Potency is 2.33 µM (active). In the case of `Nc1c(-c2ccc(Cl)cc2)cnc2c(-c3ccc(F)cc3)cnn12` it was 0.585 µM (active); in that of `Nc1c(-c2ccccc2)cnc2c(-c3ccccc3)cnn12`, 0.0927 µM (active). In the case of `Nc1c(-c2ccc(Cl)cc2)cnn1-c1ccccc1` it was 1.65 µM (active); in that of `Nc1c(-c2cccc(Cl)c2)cnc2c(-c3ccccc3)cnn12`, 1.65 µM (active). On to `O=C(NC1CCCCC1)C(=O)c1c[nH]c2ccccc12`, for which the Potency was 4.14 µM (active). In the case of `Cc1ccn(-c2cccc(-n3ccc(C)n3)n2)n1`, the Potency was 2.61 µM (active). On to `CC(=O)Nc1cccc(NC(=O)c2ccc(COc3ccccc3)cc2)c1`, for which the Potency is 1.47 µM (active).

As for `Cc1cccc(C(=O)OCC(=O)c2ccc3c(c2)OCO3)c1O`, the Potency is 1.85 µM (active). With `CCOC(=O)C(=O)N(Nc1ccc(C)cc1)c1ccc(C)cc1`, the Potency is 9.27 µM (active). For `Clc1ccc(-c2cnc3ccccc3n2)cc1`, the Potency is 4.14 µM (active). The value for `CCc1nc(NC(C)(C)C)c2cnn(-c3ccccc3)c2n1` was 7.36 µM (active); that for `CCOc1ccc(CNC(=O)c2ccc(NC(=O)c3nsc4ccccc34)cc2)cc1` was 1.85 µM (active). Consider `Cc1cc(-c2nc3ncccc3o2)ccc1N`, for which the Potency was 3.29 µM (active). In the case of `CNc1nc(-c2ccc3c(c2)CCN3C(=O)c2ccccc2C)cs1` it was 4.65 µM (active); in that of `Cc1scc(C(=O)N/N=C/c2ccc(Cl)s2)c1C`, 1.65 µM (active). In the case of `Cc1ccc(/C(N)=N/OC(=O)c2ccc(Cl)cc2Cl)cc1` it was 1.04 µM (active). In the case of `O=C(NCCCN1CCOCC1)c1cc(-c2ccccc2)on1` it was 18.5 µM (active); in that of `O=C(Nc1ncc(Cc2cccc(Cl)c2)s1)C1CCCO1` (stereo not drawn), 7.36 µM (active); in that of `O=c1cc(-c2ccc(O)cc2)oc2ccccc12`, 7.36 µM (active). Consider `O=c1cc(-c2ccccc2F)oc2ccccc12`, for which the Potency was 5.21 µM (active). In the case of `COc1ccc(-c2cc(=O)c3ccccc3o2)cc1` it was 5.85 µM (active); in that of `Fc1cccc2sc(Nc3nc4cc5c(cc4s3)OCCO5)nc12`, 0.208 µM (active); in that of `Fc1cccc2sc(Nc3nc4cc5c(cc4s3)OCO5)nc12`, 3.69 µM (active).

As for `O=C(O)c1ccc(N=Nc2c(O)[nH]c3ccc(Br)cc23)cc1`, the Potency is 3.69 µM (active). Turning to `O=C(O)c1ccc(N=Nc2c(O)[nH]c3cc(Cl)ccc23)cc1`, the Potency was 0.165 µM (active).
